p53ts 39C kill: p53ts cell cytotoxicity, nonpermissive temperature; AID 902; H1299-p53A138V viability at 39C, ATP luminescence, 24 h; Potency, µM (highest dose often 46.1 µM), hits mostly cytotoxic; hit rate 1.5% among 130,000; note: nearly all actives have a fitted effect of over 55% in size
IkB sig inh: suppresses IkB signaling in ABC-DLBCL reporter cells | ABC-DLBCL IkBa-CBG/CBR dual luciferase ratio, 4 h; response scale: scaled: untreated 0%, proteasome inhibitor 100% | Potency, µM (highest dose often 57.1 µM) | hit rate 0.04% among 110,000; active = well fitted curve in the direction sought with a large enough effect in the signal ratio, not every such curve was filed as active; inconclusive = small, poorly fitted or top-dose-only effect, or a change in a side signal; the % refers to the signal ratio;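 note: the direction sought is a rising ratio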
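Curves were fitted separately to fusion (green), unfused (red) and ratio luminescence, then classed by r2, magnitude and activity. Cells: OCI-Ly3, 4 h compound plus doxycycline at 37C; 10 uM MG-132 defined full response.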
p53ts 32C tox: cytotoxicity in p53ts cells at permissive temperature | H1299-p53A138V at 32C, ATP luminescence viability, 24 h | hit rate 0.93% among 130,000 | Potency, µM (doses to about 46.1 µM), actives largely listed as cytotoxic; note: nearly all actives have a fitted effect of over 55% in size
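ATP-content luminescence (ATPlite) read-out after 24 h compound exposure at 32C in H1299-p53A138V cells (600/well). Tested up to 46 uM. Normalized to DMSO (0%) and 100 uM tamoxifen (100% killing); Hill-fit AC50.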
Imprint erasure: induces erasure of genomic imprints in mouse ES cells; hit rate 0.02% among 110,000; Potency, µM (top dose mostly 60.7 µM), most hits filed as activators; mouse ES Peg3-LacZ reporter, beta-gal luminescence, 40 h; AID 1948
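Each well holds 300 Peg3LacZ-Neo (maternal) female ES cells incubated 40 h at 37C, 5% CO2. LacZ is measured by BetaGlo luminescence, with AC50 and maximum efficacy derived from dose-response curves.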
Of the large screens only hits and unclear results are named; the others gave an inactive call; ! = repeats disagree. Compounds with a hit are over-represented: about 1.6% of the library has one in this group of screens. Unless noted, calls come from the whole dose curve; as a rule, active = well fitted curve in the direction sought with a large enough effect; inconclusive = small, poorly fitted or top-dose-only effect, or another doubt; inactive = no such curve, though single readings can be large; an effect the other way counts as inactive or inconclusive.

COc1ccccc1N1CCN(C(=O)CSc2nc(-c3ccc(C(C)C)cc3)no2)CC1	p53ts 39C kill inconclusive, IkB sig inh inconclusive, p53ts 32C tox 7.94µM
COc1ccc(-c2cc(C(=O)N/N=C/c3ccc(O)cc3)[nH]n2)cc1	p53ts 32C tox inconclusive (no result: IkB sig inh, Imprint erasure)
O=C(/C=C\Nc1cccc(F)c1)c1ccc2c(c1)OCO2	p53ts 39C kill 10µM, IkB sig inh inconclusive, p53ts 32C tox 4µM
COc1ccccc1N(CC(=O)NCCSc1ccccc1)S(=O)(=O)c1ccc(C)cc1	IkB sig inh inconclusive
CCc1ccccc1NC(=O)c1ccc(F)c(S(=O)(=O)N2CCN(c3ccccc3OC)CC2)c1	IkB sig inh inconclusive
COc1cccc(-c2cc(=O)c3ccccc3o2)c1N	p53ts 39C kill 5µM, p53ts 32C tox 7.9µM
CCCCN1C(C(=O)c2ccccc2)=C(OC(=O)CC)c2ccccc2S1(=O)=O	p53ts 39C kill 15.8µM, IkB sig inh inconclusive
O=c1c2ccccc2cnn1-c1nc2ccccc2s1	p53ts 39C kill 1µM, IkB sig inh inconclusive, p53ts 32C tox 0.794µM
CN(C(=O)CSc1nnc(COc2ccccc2)o1)c1ccccc1	IkB sig inh inconclusive
Nc1ccc(-c2ccc3ccccc3n2)cc1	p53ts 39C kill inconclusive, p53ts 32C tox inconclusive (no result: IkB sig inh)
COc1ccc(NC(=O)Nc2ccccc2OCc2cc(=O)n3ccccc3n2)c(OC)c1	p53ts 39C kill 16µM, p53ts 32C tox inconclusive
Cc1cc(=O)[nH]c(SCC(=O)N2CCC(C(N)=O)CC2)n1	none
COc1cccc(-c2cc(C(=O)N/N=C/c3ccccc3O)[nH]n2)c1	p53ts 39C kill 10µM, p53ts 32C tox inconclusive (no result: IkB sig inh, Imprint erasure)
COc1ccc(C(=O)NNc2ncnc3c2cnn3-c2ccc(C)cc2C)cc1	none
Nc1ccc(O)c(-c2nc3ccccc3s2)c1	IkB sig inh inconclusive
COc1ccccc1NC(=O)C1=C(C)Nc2nc(SCc3ccccc3F)nn2C1c1cccnc1 (stereo not drawn)	none
COc1ccccc1-c1cc(=O)c2cccc(OC)c2o1	none (no result: IkB sig inh)
CCN(CC)CCCNC(=O)C1CCN(S(C)(=O)=O)CC1	none
O=C(Nc1ccc(N2CCCCC2)cc1)c1ccc(F)cc1	p53ts 39C kill inconclusive, p53ts 32C tox 7.9µM
COC(=O)CNc1c(-c2ccccn2)nc2ccc(Br)cn12	p53ts 39C kill 12.6µM, p53ts 32C tox 15.8µM
CNC(=O)[C@@H]1O[C@@H](n2cnc3c(N)ncnc32)[C@@H](O)[C@H]1O	IkB sig inh inconclusive (no result: Imprint erasure)
COCCn1c(C)cc(C(=O)CSc2nnc(C)s2)c1C	p53ts 39C kill 12.6µM, p53ts 32C tox 12.6µM
CCOc1cc(C(=O)CSc2nnc(CNc3ccc(Cl)cc3)o2)ccc1NC(=O)CC	p53ts 39C kill 16µM, p53ts 32C tox 16µM (no result: Imprint erasure)
c1ccc2c(c1)Cc1cc3ccccc3nc1-2	p53ts 39C kill 12.6µM, p53ts 32C tox 7.94µM (no result: IkB sig inh)
CCOC(=O)c1sc(NC(=O)C2CC2)cc1C	p53ts 39C kill 13µM, p53ts 32C tox 13µM
CCOC(=O)c1cccc(NS(=O)(=O)c2cc(-c3cnc(C4CC4)o3)ccc2C)c1	IkB sig inh inconclusive
Cc1cc(C)c(NC(=O)CSc2ccc(-c3sc(-c4ccccc4)nc3C)nn2)c(C)c1	none
Oc1[nH]c2ccccc2c1C=Nc1ccc2c(c1)OCCO2	p53ts 39C kill 13µM, IkB sig inh inconclusive, p53ts 32C tox inconclusive
COC(=O)c1ccc(NC(=O)c2cc3cc4ccc(OC)c(Cl)c4nc3s2)cc1	none
Cc1ccnc(NC(=O)/C=C/c2cccs2)c1	p53ts 39C kill 7.08µM (no result: IkB sig inh, p53ts 32C tox, Imprint erasure)
Oc1c(C(Nc2ccccn2)c2ccccn2)ccc2cccnc12 (stereo not drawn)	p53ts 39C kill 3.98µM, IkB sig inh inconclusive
CCCCCCCCCCCCCCCC(=O)O[C@H](CC(=O)O)C[N+](C)(C)C	p53ts 39C kill inconclusive, p53ts 32C tox 13µM
O=C(CSc1nc(-c2ccccc2)no1)N1CCN(c2ccccc2F)CC1	IkB sig inh inconclusive
C=Cc1ccc(Cn2c(C(=O)O)c(CNCc3ccccc3)c3ccc(C)cc32)cc1	p53ts 39C kill 15.8µM, IkB sig inh inconclusive, p53ts 32C tox inconclusive
CCOc1ccc(-c2cc(C(=O)N3CCN(c4ccccn4)CC3)c3ccccc3n2)cc1	p53ts 39C kill inconclusive, p53ts 32C tox 2.51µM
CC1CCN(CC[C@@H]2CCCN2S(=O)(=O)c2cccc(O)c2)CC1	none (no result: Imprint erasure)
Oc1c(C(Nc2ccccn2)c2ccccc2F)ccc2cccnc12 (stereo not drawn)	p53ts 39C kill 10µM
COc1ccc(C(=O)Nc2nc(C)c(C(=O)N(C)C)s2)cc1OC	p53ts 32C tox 12.6µM
CC1=C(\C=C/C(C)=C/C=C\C(C)=C\C(=O)O)C(C)(C)CCC1	IkB sig inh inconclusive
O=C(Nc1nc2n(n1)C(c1ccccc1)C=C(c1ccccc1)N2)c1ccc(Cl)c([N+](=O)[O-])c1 (stereo not drawn)	IkB sig inh inconclusive, p53ts 32C tox inconclusive
C=C1C(=O)O[C@@H]2[C@H]3O[C@]3(C)CCC=C(C)CC[C@@H]12	p53ts 39C kill 12.6µM, IkB sig inh inconclusive, p53ts 32C tox 12.6µM
Cc1nc2ccccc2c2oc(C(=O)N3CCN(C(=O)c4ccco4)CC3)cc12	none
COc1ccccc1Nc1cc(C)nc2nc(-c3ccccc3)nn12	p53ts 39C kill inconclusive, IkB sig inh inconclusive
Nn1c(COc2ccccc2)nnc1SCc1cc(=O)[nH]c2ccccc12	none
CC1=C(/C=C/C(C)=C/C=C/C(C)=C/C(=O)Nc2ccc(O)cc2)C(C)(C)CCC1	p53ts 39C kill 16µM, IkB sig inh inconclusive, p53ts 32C tox inconclusive
Cc1ccc2cc(/C=N/Nc3nc4ccccc4[nH]3)c(Cl)nc2c1	p53ts 39C kill 3.55µM (no result: IkB sig inh, p53ts 32C tox, Imprint erasure)
CS(=O)(=O)c1ncc(Cl)c(C(=O)Nc2ccc(N3CCOCC3)cc2)n1	p53ts 39C kill inconclusive, IkB sig inh inconclusive, p53ts 32C tox 13µM
COc1ccc(CNC(=O)CSc2nnc(C)c3c(C)n(-c4ccccc4)nc23)c(OC)c1	p53ts 39C kill 13µM, IkB sig inh inconclusive
CCS(=O)(=O)c1ncc(Cl)c(C(=O)Nc2ccc(S(=O)(=O)N(C)c3ccccc3)cc2)n1	p53ts 39C kill 3.2µM, IkB sig inh inconclusive, p53ts 32C tox inconclusive
COc1ccc(CNC(=O)Cn2c(=O)nc(-c3ccccc3F)c3cc(Cl)ccc32)cc1OC	none
CCN(CC)CCC[C@H](C)Nc1c2ccc(Cl)cc2nc2ccc(OC)cc12	p53ts 39C kill 10µM, IkB sig inh inconclusive, p53ts 32C tox 5.01µM
O=C(Cn1nnc(-c2ccc3c(c2)OCO3)n1)N1CCOCC1	none
CC1(C)[C@@H]2CC[C@@]1(CS(=O)(=O)Nc1ccccc1)C(=O)C2	none
CS(=O)(=O)Nc1ccc(-c2nc3ccccc3s2)cc1	p53ts 39C kill 2µM, p53ts 32C tox 3.98µM
[N-]=[N+]=CC(=O)COC(=O)c1ccccc1	none
COc1cccc2oc(-c3ccccc3)cc(=O)c12	p53ts 39C kill 7.9µM, p53ts 32C tox 10µM (no result: IkB sig inh)
Cc1ccc(N2CCN(C(=O)c3cnn(-c4ccc(C)c(C)c4)c3C3CCNCC3)CC2)c(C)c1	p53ts 39C kill 20µM
